About 83,000 compounds went through this panel and 20% of them were active in at least one assay; those are over-represented in the sample as a whole.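 Plates (96-well) were seeded with cells, treated with compound at one concentration, and incubated for 48 hours before percent growth was determined.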 A number with no mark means an inactive call. The source made the active and inactive calls. Rule for the calls: active = growth percent below 10; inactive = the rest.
These molecules were tested on HL-60(TB) leukemia (assay: NCI-60 one-dose screen, 48 h (100 = growth as untreated, 0 = no growth, -100 = all killed)). Conditions: 10 µM unless noted.

Row | Structure (SMILES) | growth
1 | [N-]=[N+]=NCc1cccc(/C(O)=C/C(=O)C(=O)O)c1 | 17.3%
2 | C[C@@H](C[C@H](CCO)c1cc(C(F)(F)F)cc(C(F)(F)F)c1)c1ccc2ccccc2c1 | 93.5%
3 | CCOC(C=O)OCC | 104%
4 | CCn1c(Sc2nnc(NC(C)=O)s2)nc2c1c(=O)n(C)c(=O)n2C | 124%
5 | COc1ccc(-c2cc(-c3ccc(Cl)cc3)c(C#N)c(=O)n2CCCCCC(=O)Nc2ccccc2N)cc1 | -14.5% (active)
6 | CCCCNc1nc(NC(C)(C)C)nc(NC(C)(C)C)n1 | 36.6%
